The whole screen tested about 54,000 compounds, of which about 120 (0.22%) were called active. Inconclusive results (about 8%) are left out. Calls follow the shape of the dose curve; as a rule, active = well fitted inhibition curve with a large enough effect; inconclusive = small, poorly fitted or top-dose-only effect, or effect the other way; inactive = flat fitted curve, though single readings scatter. Many of the other results were omitted from the sample, so actives are more common in it than they were.
These compounds were tested against Fumarate hydratase, mitochondrial (Homo sapiens) (UniProt P07954) (assay: Identification of activators of human fumarate hydratase by quantitative high-throughput screening). Settings: FH coupled MDH/diaphorase resazurin fluorescence, 15 min; series mostly up to 79.9 µM; activity change, negative = inhibition: at the top concentration.
Chain of Fumarate hydratase, mitochondrial (Homo sapiens) (P07954 whole entry, looked up): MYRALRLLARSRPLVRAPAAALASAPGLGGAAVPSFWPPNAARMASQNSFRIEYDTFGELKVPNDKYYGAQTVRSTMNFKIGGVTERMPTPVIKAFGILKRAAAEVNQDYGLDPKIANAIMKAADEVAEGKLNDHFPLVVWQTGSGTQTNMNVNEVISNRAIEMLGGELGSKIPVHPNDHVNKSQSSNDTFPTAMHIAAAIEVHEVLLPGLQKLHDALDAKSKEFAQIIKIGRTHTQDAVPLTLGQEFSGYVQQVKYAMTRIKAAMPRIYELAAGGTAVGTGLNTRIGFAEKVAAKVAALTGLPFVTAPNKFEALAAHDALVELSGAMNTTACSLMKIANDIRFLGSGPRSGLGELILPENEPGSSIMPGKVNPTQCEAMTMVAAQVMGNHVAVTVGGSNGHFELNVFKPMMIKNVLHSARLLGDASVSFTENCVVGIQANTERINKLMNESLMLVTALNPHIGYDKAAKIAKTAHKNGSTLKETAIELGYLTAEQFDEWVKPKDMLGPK
% is scaled to controls: 0 for no effect and ±100 for the full control effect.
Also: the screen sought activators but most active calls are inhibition curves; nearly all actives have a fitted effect of over 45% in size.

Structure (SMILES)	activity change, negative = inhibition
Cn1c(=O)[nH]c(=O)c2c1nc(NCCc1ccccc1)n2Cc1ccc(F)cc1	-6.91% (inactive)
O=C(CSCc1cnn(-c2ccccc2)c1-n1cccc1)NCc1ccccc1Br	-11.3% (inactive)
O=S(=O)(c1ccc(Cl)cc1)c1nnn2c1nc(NC1CCCC1)c1sccc12	-1.98% (inactive)
COC(=O)c1cc(NC(=O)c2cnc(SC)nc2-c2ccccc2)cc(C(=O)OC)c1	-19.3% (inactive)
Cc1nc2nc(NCc3cccc(Br)c3)[nH]n2c(=O)c1Cc1ccccc1	-4.21% (inactive)
CCc1ccc(CN(Cc2ccco2)C(=O)c2ccccc2Cl)cc1	-25.2% (inactive)
CC(C)C(=O)Nc1nc2c(s1)CC(C(C)(C)C)CC2 (stereo not given)	-26% (inactive)
CCC/C=C/C(=O)O[C@H]1CC(C)(C)CC2[C@]13[C@H](O)O[C@@]21CCC2[C@@]4(C)CC[C@H](O[C@@H]5O[C@H](C(=O)O)[C@@H](O)[C@H](O[C@@H]6O[C@H](CO)[C@H](O)[C@H](O)[C@H]6O[C@@H]6O[C@@H](C)[C@H](O)[C@@H](O)[C@H]6O[C@@H]6OC[C@](O)(CO)[C@H]6O)[C@H]5O[C@@H]5O[C@H](CO)[C@H](O)[C@H](O)[C@H]5O)C(C)(C)C4CC[C@@]2(C)[C@]1(C)C[C@H]3OC(C)=O (stereo not given in full)	27.8% [at 13.5 µM] (inactive)
CCOc1cc(C(=O)NCCc2csc3nc(-c4ccc(C)cc4)nn23)cc(OCC)c1OCC	-0.27% (inactive)
CCOc1ccccc1CNC(=O)c1ccc(-n2c(C)cc3c2CCC(C)C3)cc1 (stereo not given)	-9.65% (inactive)
C=CC(C)(O)CC/C=C(\C)C(=O)OC1C(O)C(CO)OC(OC(=O)C23CCC(C)(C)CC2C2=CCC4C5(C)CCC(OC6OC(COC7OCC(OC(C)=O)C(O)C7OC7OC(COC(C)=O)C(O)C(O)C7OC(C)=O)C(O)C(O)C6OC6OCC(O)C(O)C6O)C(C)(C)C5CCC4(C)C2(C)C(O)C3O)C1OC1OCC(OC2OCC(O)C(OC3OCC(O)C(O)C3O)C2O)C(O)C1O (stereo not given)	3.1% [at 13.5 µM] (inactive)
CC1(O)CC(O)C2(O)C=COC(O[C@@H]3O[C@H](CO)[C@@H](O)[C@H](O)[C@H]3O)C12 (stereo not given in full)	1.62% [at 53.3 µM] (inactive)
CC(=O)[C@@H]1C[C@H](C(C)(C)O[C@@H]2O[C@H](CO)[C@@H](O)[C@H](O)[C@H]2O)CC[C@@]2(CO)OC(=O)C[C@@H]12	7.44% [at 53.3 µM] (inactive)
CC(=O)c1ccc(NC(=O)CCc2nc(-c3ccc(C)cc3)no2)cc1	-9.62% (inactive)
C1CCC[C@H]2CCCN3CC[C@@H](CCCCCC[C@@H]4CCCN5CC[C@@H](CC1)O[C@@H]45)O[C@@H]23	-2.71% [at 0.217 µM] (inactive)
CC1CN(C(=O)N2CCC(C(=O)NCc3ccco3)CC2)c2cc(Cl)ccc2O1 (stereo not given)	2.28% (inactive)
C/C1=C\CC(C)(C)/C=C/C/C(C(=O)O)=C/CC1	-17.8% (inactive)
COc1ccc(Cc2nc3ccc(C(=O)NCc4ccccc4Cl)cc3o2)cc1	-18.8% (inactive)
Cc1cc(C)c2oc(C(=O)Nc3ccc(S(=O)(=O)N(C)c4ccccc4)cc3)cc(=O)c2c1	-17.4% (inactive)
Clc1ccc(CSc2nncn3c2cc2occc23)cc1	-10.1% (inactive)

Reference: PubChem BioAssay AID1347055 (National Center for Advancing Translational Sciences (NCATS), 2019)
